Nrf2 inh: Nrf2 pathway inhibition; A549 ARE-Fluc reporter, luciferase luminescence, 18-24 h; Potency, µM (doses to about 46 µM), actives largely listed as inhibitors; hit rate 2.1% among 360,000; AID 504444; also: nearly all actives have a fitted effect of over 60% in size
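Concentration-response testing used A549 ARE_Fluc cells at 5000 cells/well. Following an 18-24 h compound incubation, viability was read by fluorescence (Ex 405/Em 525) and luciferase output by luminescence.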
Nrf2 ARE act: activates Nrf2 signaling; AREc32 ARE-luciferase reporter (MCF7-derived line), luminescence, 24 h; Potency, µM (titrated, usually from 46.1 µM), usual class: activators; hit rate 0.31% among 410,000; AID 624171; also: nearly all actives have a fitted effect of over 65% in size
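AREc32 cells carrying an ARE-driven firefly luciferase, 1000 cells/well in OPTI-MEM with 5% FBS, dosed after overnight attachment and incubated 24 hr at 37 deg C. Steady-Glo luminescence read after 30 min at RT.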
LDHA block: blocks human lactate dehydrogenase A; P00338; purified LDHA, NADH/diaphorase-resazurin fluorescence; stronger effect = lower value; activity change, % (values are at about 110 or 230 µM); hit rate 0.15% among 480,000; AID 1347041; in the data active = activity change below about -30%; inconclusive = mostly about -25% to -30%
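LDH5 2 nM; NADH 0.06 mM, pyruvate 0.2 mM; 200 mM Tris pH 7.4, EDTA, Tween-20; 5 min RT. Detection: diaphorase 0.133 mg/mL + resazurin 37 µM, fluorescence ex540/em590 at 0 and 20 min; normalized to enzyme-free and DMSO wells.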
A549 viability: kills or reduces viability of A549 cells in Nrf2 counter-screen. A549 ARE-Fluc cells, CellTiter-Fluor viability, 18-24 h. Potency, µM (series often up to 46 µM), actives largely listed as inhibitors. hit rate 0.16% among 390,000
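Cytotoxicity counterscreen: CellTiter-Fluor fluorescence was measured in A549 ARE_Fluc cells after 18-24 h of compound exposure in a concentration series. The subsequent BugLite luminescent read reports ARE-luciferase activity.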
mIDH1 inhibitor: blocks human mutant IDH1 R132H enzyme; IDH1-R132H enzyme, NADPH consumption, diaphorase/resazurin fluorescence; O75874; hit rate 0.093% among 390,000; AID 602179; Potency, µM (top dose mostly 76.6 µM), actives largely listed as inhibitors; also: nearly all actives have a fitted effect of over 65% in size
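IDH1-R132H (0.5 ug/mL dispensed) in pH 7.5 Tris buffer was preincubated 30 min with compound, then given a substrate mix of 0.016 mM NADPH and 2 mM alpha-KG for 80 min at room temperature; remaining NADPH was read by diaphorase/resazurin fluorescence.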
ALOX12 inh: inhibitors of human 12S-lipoxygenase ALOX12; P18054; purified 12hLO, xylenol orange hydroperoxide absorbance; Potency, µM (highest dose often 108 µM), hits mostly inhibitors; hit rate 1.1% among 580,000
Target sequence (P18054 whole entry, looked up): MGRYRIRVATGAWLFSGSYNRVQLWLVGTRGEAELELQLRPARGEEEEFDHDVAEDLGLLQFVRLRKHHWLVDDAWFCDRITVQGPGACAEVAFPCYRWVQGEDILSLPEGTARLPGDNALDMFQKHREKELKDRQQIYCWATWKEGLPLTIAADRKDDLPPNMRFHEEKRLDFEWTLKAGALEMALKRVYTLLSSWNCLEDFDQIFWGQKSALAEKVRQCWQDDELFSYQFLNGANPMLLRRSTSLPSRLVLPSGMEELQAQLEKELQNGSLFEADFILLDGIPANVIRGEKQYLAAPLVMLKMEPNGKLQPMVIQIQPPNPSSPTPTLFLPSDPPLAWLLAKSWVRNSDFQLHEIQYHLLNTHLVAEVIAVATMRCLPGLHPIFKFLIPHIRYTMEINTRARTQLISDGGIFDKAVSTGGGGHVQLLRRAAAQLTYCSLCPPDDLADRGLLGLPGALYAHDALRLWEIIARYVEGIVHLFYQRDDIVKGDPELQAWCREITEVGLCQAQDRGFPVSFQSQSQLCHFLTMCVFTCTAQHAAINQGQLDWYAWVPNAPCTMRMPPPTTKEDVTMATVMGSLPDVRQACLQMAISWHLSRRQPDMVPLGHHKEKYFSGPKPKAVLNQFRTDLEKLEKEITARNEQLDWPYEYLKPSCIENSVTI
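Hydroperoxide product was detected by ferrous iron/xylenol orange as the 573 to 405 nm absorbance ratio. Arachidonic acid at 40 uM (final) was turned over for 30 min at room temperature by 150 nM human 12hLO, pH 7.0 Hepes buffer, after 15 min compound preincubation.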
Numbers stand for hits; ! = not active in a repeat; [ ] = another dose, or the depositor's remark. This is a sample that favours compounds with a hit; in the whole collection about 2.7% have one here. Unless noted, calls follow the shape of the dose curve; as a rule, active = well fitted curve in the direction sought with a large enough effect; inconclusive = small, poorly fitted or top-dose-only effect, or another doubt; inactive = no such curve, though single readings can be large; an effect the other way counts as inactive or inconclusive.

Results for Cc1ccn(CCC(=O)O)n1 ?
Nrf2 inh: inactive; Nrf2 ARE act: inactive; LDHA block: inactive; A549 viability: inactive; mIDH1 inhibitor: inactive; ALOX12 inh: inactive

Results for Cc1cccc(N2/C(=N/c3nc(C)cc(C)n3)NC(=O)CC2C(=O)O)c1 (stereo not given) ?
LDHA block: inactive; ALOX12 inh: inactive

How did CC1CCN(C(=O)C2CCN(C(=O)c3cc4sccc4n3Cc3ccc(F)cc3)CC2)CC1 do in these assays?
Nrf2 inh: inactive; Nrf2 ARE act: inactive; LDHA block: inactive; A549 viability: inactive[1.84 µM]; mIDH1 inhibitor: inactive; ALOX12 inh: inconclusive

What do the screens show for `COc1cccc(N(C(=O)Cc2cccs2)C(C(=O)NC2CCCC2)c2ccncc2)c1` (stereo not given)?
Nrf2 inh: inconclusive; Nrf2 ARE act: inactive; LDHA block: inactive; A549 viability: inactive; mIDH1 inhibitor: inactive; ALOX12 inh: inactive

How did CCN(C(=O)COC(=O)c1cc2ccccc2[nH]1)C1CCCCC1 do in these assays?
LDHA block: inactive; ALOX12 inh: inconclusive

How did c1ccc(CCNc2ncnc3sccc23)nc1 do in these assays?
Nrf2 inh: 8.2µM; Nrf2 ARE act: inactive; LDHA block: inactive; A549 viability: inconclusive; mIDH1 inhibitor: inactive; ALOX12 inh: inactive

What do the screens show for `O=c1cc(CN2CCN(c3ccccc3)CC2)c2cc(O)ccc2o1`?
LDHA block: inactive; ALOX12 inh: inactive

Results for O=C(Nc1cccc(Oc2ccc(C(=O)O)c(C(=O)O)c2)c1)c1ccc(-c2ccccc2)cc1 ?
Nrf2 inh: 16µM; Nrf2 ARE act: inactive; LDHA block: inactive; A549 viability: inactive; mIDH1 inhibitor: inactive; ALOX12 inh: inactive

What do the screens show for `CSc1ccccc1C(=O)Nc1ncn[nH]1`?
Nrf2 inh: inactive; Nrf2 ARE act: inactive; LDHA block: inactive; A549 viability: inactive; mIDH1 inhibitor: inactive; ALOX12 inh: 11µM

Results for Cc1cnc(C(=O)Oc2c(C)cccc2C)cn1 ?
LDHA block: inactive; ALOX12 inh: inconclusive

How did CCC(=O)N1CCc2cc(S(=O)(=O)CCC(=O)N3CCN(c4ccc(Cl)cc4)CC3)ccc21 do in these assays?
Nrf2 inh: 16µM; Nrf2 ARE act: inactive; LDHA block: inactive; A549 viability: inactive; mIDH1 inhibitor: inactive; ALOX12 inh: inactive

Results for CC1=NN(c2ccccc2)C(=O)C1=Cc1ccccc1 ?
Nrf2 ARE act: inactive; LDHA block: inactive; mIDH1 inhibitor: inactive; ALOX12 inh: inconclusive

Results for Cn1ccnc1CNC(=O)CC(c1cccc(O)c1)c1ccccc1Cl (stereo not given) ?
ALOX12 inh: inactive

What do the screens show for `CCCn1nc(C(=O)NC(C)c2ccco2)c2ccccc2c1=O` (stereo not given)?
LDHA block: inactive; ALOX12 inh: inconclusive

How did Nc1nc(Cl)cc(N2CCC(c3cc(-c4ccc(Cl)cc4Cl)n[nH]3)CC2)n1 do in these assays?
Nrf2 inh: 10.3µM; Nrf2 ARE act: inactive; LDHA block: inactive; A549 viability: inconclusive; mIDH1 inhibitor: inactive; ALOX12 inh: inactive

How did O=C(COc1ccccc1Cl)Nc1ccc(CN2CCOCC2)cc1 do in these assays?
Nrf2 inh: 23.1µM; Nrf2 ARE act: inactive; LDHA block: inactive; A549 viability: inactive; mIDH1 inhibitor: inactive; ALOX12 inh: inactive

Results for C=CCc1cc(OC)ccc1OCC(O)CN1CCN(c2ccc(OC)cc2)CC1 (stereo not given) ?
Nrf2 inh: inconclusive; Nrf2 ARE act: inactive; LDHA block: inactive; A549 viability: inactive; mIDH1 inhibitor: inactive; ALOX12 inh: 35µM!

How did CC[C@@H](C)[C@H](NC(=O)COc1ccc2c(=O)c(-c3ccc(Cl)cc3)c(C)oc2c1)C(=O)O do in these assays?
LDHA block: inactive; ALOX12 inh: inconclusive

How did Cc1cc(C)c2c(=O)n(CC(=O)Nc3cccc(Cl)c3C)sc2n1 do in these assays?
Nrf2 inh: inactive; Nrf2 ARE act: inactive; LDHA block: inactive; A549 viability: inactive; mIDH1 inhibitor: inactive; ALOX12 inh: 0.71µM

Results for Cc1ccc(C(=O)NC(NC(=S)Nc2ccc(S(N)(=O)=O)cc2)C(Cl)(Cl)Cl)cc1 (stereo not given) ?
Nrf2 inh: inactive; Nrf2 ARE act: inactive; LDHA block: -34; A549 viability: inactive; mIDH1 inhibitor: inactive; ALOX12 inh: inconclusive

How did OC(CCN1CC2CCC(CC2)C1)(Cc1ccccc1)c1ccco1 (stereo not given) do in these assays?
Nrf2 inh: inactive; Nrf2 ARE act: inactive; LDHA block: inactive; A549 viability: inactive; mIDH1 inhibitor: inactive; ALOX12 inh: 2.5µM

What do the screens show for `CC1CCC/C(=N/NC(=S)Nc2ccccc2)C1` (stereo not given)?
LDHA block: inactive; ALOX12 inh: 28µM

Results for O=C(Nc1ccccc1-c1nc2ccccc2[nH]1)c1ccc(S(=O)(=O)N2CCCCC2)cc1 ?
Nrf2 inh: inconclusive; Nrf2 ARE act: inactive; LDHA block: inactive; A549 viability: inconclusive; mIDH1 inhibitor: inactive; ALOX12 inh: inactive

How did COc1cc(NC(=O)Cn2nc(-c3ccc(F)cc3)ccc2=O)ccc1-n1cnnn1 do in these assays?
Nrf2 inh: 26µM; Nrf2 ARE act: inactive; LDHA block: inactive; A549 viability: inconclusive; mIDH1 inhibitor: inactive; ALOX12 inh: inactive

What do the screens show for `C=CCn1c(N2CCOCC2)nc2c1c(=O)n(C)c(=O)n2C`?
LDHA block: inactive; ALOX12 inh: inactive

How did COc1ccc2c(c1)CSC(c1ccccc1)C2=O (stereo not given) do in these assays?
Nrf2 ARE act: inactive; LDHA block: inactive; mIDH1 inhibitor: inactive; ALOX12 inh: 35.5µM

Results for CC(C)NC(=O)C(Sc1ccccc1)c1ccccc1 (stereo not given) ?
Nrf2 inh: inactive; Nrf2 ARE act: inactive; LDHA block: inactive; A549 viability: inactive; mIDH1 inhibitor: inactive; ALOX12 inh: inactive

What do the screens show for `COC(=O)c1sc(-c2cccs2)cc1N`?
Nrf2 inh: inactive; Nrf2 ARE act: 8.91µM; LDHA block: inactive; A549 viability: inactive; mIDH1 inhibitor: inactive; ALOX12 inh: inconclusive

What do the screens show for `O=C(OCc1nc2ccccc2s1)c1ccc(Br)s1`?
Nrf2 ARE act: 11µM; LDHA block: inactive; A549 viability: inconclusive; mIDH1 inhibitor: inactive; ALOX12 inh: inactive

What do the screens show for `O=C(CCc1ncc(-c2ccc(F)cc2F)o1)NCc1ccc(OC(F)F)cc1`?
LDHA block: inactive; ALOX12 inh: inactive

How did O=C(NC(=S)NCc1ccncc1)c1ccccc1 do in these assays?
Nrf2 inh: inactive; Nrf2 ARE act: inactive; LDHA block: inactive; A549 viability: inactive; mIDH1 inhibitor: inactive; ALOX12 inh: inactive

Results for O=C(NCCC(c1ccccc1)c1ccccc1)NNc1ccccn1 ?
LDHA block: inactive; ALOX12 inh: 22µM

How did Cc1cc(NC(C)C2CC3CCC2C3)n2ncnc2n1 (stereo not given) do in these assays?
LDHA block: inactive; ALOX12 inh: inconclusive
